Test results as given in PubChem BioAssay (Tox21).
Several values for one entry are separate records, joined by “and”; a condition that tells them apart may be missing. Equal values may be shown once. Unmarked numbers belong to inactive results. Inconclusive results are not listed. Entries that show only a call come without a potency. Activity calls are given as the source filed them. Unless noted, calls follow the shape of the full dose curve.

Tests used:
[1] = Nuclear factor erythroid 2-related factor 2/antioxidant responsive element (Nrf2/ARE) small molecule agonists: qHTS cell viability counter screen in human keratinocytes (AID 1919968; active = well fitted curve in the direction sought with a large enough effect in the repeat runs; an effect the other way counts as inactive or inconclusive; also: nearly all actives have a fitted effect of over 55% in size)
Summary of the method: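 Cytotoxicity was multiplexed with the Nrf2/ARE luciferase assay in the same wells. Stably transfected HaCaT keratinocytes were treated with test compounds for 23 h at 37 C. Cell viability was then measured by CellTiter-Fluor fluorescence.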

[2] = Nuclear factor erythroid 2-related factor 2/antioxidant responsive element (Nrf2/ARE) small molecule agonists: luciferase reporter gene qHTS assay in human keratinocytes (AID 1919969); also: nearly all actives have a fitted effect of over 35% in size; also: potency is read from the fitted curve at half-maximal effect
[3] = biological target: Gonadotropin-releasing hormone receptor (Homo sapiens) (UniProt P30968); assay: Human gonadotropin-releasing hormone receptor (GnRHR) small molecule agonists, calcium flux assay in GnRHR-HEK293 cells (AID 1920063); also: nearly all actives have a fitted effect of over 35% in size
Gonadotropin-releasing hormone receptor (Homo sapiens), sequence (P30968 whole entry, looked up): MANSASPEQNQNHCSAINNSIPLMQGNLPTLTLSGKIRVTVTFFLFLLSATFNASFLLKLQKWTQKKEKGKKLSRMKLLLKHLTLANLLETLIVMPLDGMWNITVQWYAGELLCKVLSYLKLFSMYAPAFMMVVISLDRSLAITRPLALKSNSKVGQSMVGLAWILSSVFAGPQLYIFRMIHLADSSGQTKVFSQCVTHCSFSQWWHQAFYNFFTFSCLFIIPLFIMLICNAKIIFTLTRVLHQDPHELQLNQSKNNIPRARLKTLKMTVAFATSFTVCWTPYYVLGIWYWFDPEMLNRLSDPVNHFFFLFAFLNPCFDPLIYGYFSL
Summary of the method: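 Agonist activity was measured as intracellular calcium flux in HEK293 cells engineered to stably express human GnRHR. After dye loading for 1 hour at 37 C, compounds in DMSO were added and fluorescence was followed for 3 minutes.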

[4] = biological target: KiSS-1 receptor (Homo sapiens) (UniProt Q969F8); assay: Human kisspeptin (KISS1R) small molecule agonists, calcium flux assay in KISS1R-HEK293 cells (AID 1920064; active = well fitted curve in the direction sought with a large enough effect in the repeat runs; an effect the other way counts as inactive or inconclusive)
KiSS-1 receptor (Homo sapiens), sequence (Q969F8 whole entry, looked up): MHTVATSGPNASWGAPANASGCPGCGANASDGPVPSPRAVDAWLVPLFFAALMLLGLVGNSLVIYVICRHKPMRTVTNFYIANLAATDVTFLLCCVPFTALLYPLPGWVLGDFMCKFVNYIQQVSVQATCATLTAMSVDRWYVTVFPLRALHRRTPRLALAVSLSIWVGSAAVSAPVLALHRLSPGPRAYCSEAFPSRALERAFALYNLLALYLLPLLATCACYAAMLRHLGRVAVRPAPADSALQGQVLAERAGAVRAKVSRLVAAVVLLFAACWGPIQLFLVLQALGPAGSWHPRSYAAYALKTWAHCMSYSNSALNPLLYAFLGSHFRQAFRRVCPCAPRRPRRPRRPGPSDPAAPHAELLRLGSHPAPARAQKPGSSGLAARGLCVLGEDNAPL
Summary of the method: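 Agonist activity is monitored as intracellular calcium rise in engineered HEK293 cells carrying human KISS1R. Cells are dye-loaded for 1 h at 37 C before compound addition, and fluorescence is recorded for 3 min.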

[5] = G protein-coupled receptor (GPCR) small molecule agonists, calcium flux assay: HEK293 wild type cell line counter screen (AID 1920065)
Summary of the method: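 Seed cells, incubate 18 h (37 C, 5% CO2); add calcium dye, 1 h at 37 C; pin-transfer compounds, ATP control or DMSO; read fluorescence 480/540 nm each second for 3 min.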

[6] = p53 small molecule agonists, cell-based qHTS assay with human liver microsomes (AID 1963577);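 also: p53 response element beta-lactamase reporter cells with liver microsomes plus NADPH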
Summary of the method: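 In this qHTS, p53 response-element beta-lactamase cells receive test compound together with a microsome/NADPH activating system (0.5 mg/mL final each) and are incubated 16 h at 37 C before LiveBLAzer fluorescence detection.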

[7] = p53 small molecule agonists, cell-based qHTS assay with rat liver microsomes: qHTS cell viability counter screen (AID 1963580); also: nearly all actives have a fitted effect of over 45% in size
Summary of the method: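 Counter screen for cytotoxicity under metabolic activation: rat liver microsomes and NADPH, 0.5 mg/mL final each, added with compounds to p53RE-bla HCT-116 cells; 16 h at 37 C, then ATP luminescence read.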

[8] = p53 small molecule agonists, cell-based qHTS assay: qHTS cell viability counter screen (AID 1963581); also: nearly all actives have a fitted effect of over 45% in size
Summary of the method: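 Viability was counter-screened in parallel with the p53 agonist reporter by measuring intracellular ATP luminescence in the same HCT-116 p53RE-bla wells after 16 h compound treatment at 37 C.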

[9] = p53 small molecule agonists, cell-based qHTS assay (AID 1963582; active = well fitted activation curve with a large enough effect in the signal ratio in the repeat runs, not every such curve was filed as active; the % refers to the signal ratio)
Summary of the method: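 Cells carrying a p53-responsive bla reporter are treated with test compounds for 16 h at 37 C; beta-lactamase activity is then detected with LiveBLAzer B/G FRET substrate after 2 h at room temperature.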

[10] = biological target: 5-hydroxytryptamine receptor 2A (Homo sapiens) (UniProt P28223); assay: 5-hydroxytryptamine receptor 2A (HTR2A) small molecule antagonists, cell-based qHTS assay (AID 1963586); also: nearly all actives have a fitted effect of over 45% in size
5-hydroxytryptamine receptor 2A (Homo sapiens), sequence (P28223 whole entry, looked up): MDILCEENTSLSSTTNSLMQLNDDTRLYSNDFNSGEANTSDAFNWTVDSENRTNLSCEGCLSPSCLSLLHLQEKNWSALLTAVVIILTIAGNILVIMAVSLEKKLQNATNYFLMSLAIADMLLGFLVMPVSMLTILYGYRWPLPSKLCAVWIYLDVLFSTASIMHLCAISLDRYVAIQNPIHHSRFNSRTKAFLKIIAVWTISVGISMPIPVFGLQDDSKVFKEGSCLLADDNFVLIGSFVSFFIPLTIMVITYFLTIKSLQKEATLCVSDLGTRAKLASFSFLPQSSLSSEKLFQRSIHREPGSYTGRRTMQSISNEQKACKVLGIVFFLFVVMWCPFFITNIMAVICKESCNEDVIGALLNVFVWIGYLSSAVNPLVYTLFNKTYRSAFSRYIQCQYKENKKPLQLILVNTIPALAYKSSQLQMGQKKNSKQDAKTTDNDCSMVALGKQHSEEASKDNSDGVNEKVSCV
Summary of the method: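 CHO cells stably expressing human HTR2A were plated for 18 h at 37 C, then loaded with calcium dye for 1 h. Compounds were preincubated 5 min at room temperature before DOI (4 nM solution) was added. Kinetic fluorescence was read for 3 min.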

[11] = biological target: 5-hydroxytryptamine receptor 2A (Homo sapiens) (UniProt P28223); assay: 5-hydroxytryptamine receptor 2A (HTR2A) small molecule agonists, cell-based qHTS assay (AID 1963587); also: nearly all actives have a fitted effect of over 30% in size
Summary of the method: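 HTR2A-CHO cells, plated 18 h at 37 C/5% CO2, dye-loaded 1 h at 37 C; compounds in DMSO added by pin tool (agonist mode). Intracellular calcium flux read as kinetic fluorescence on FDSS over 2 min at 1 s intervals.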

[12] = biological target: Muscarinic acetylcholine receptor M1 (Homo sapiens) (UniProt P11229); assay: Cholinergic receptor muscarinic 1 (CHRM1) small molecule agonists, cell-based qHTS assay (AID 1963589); also: nearly all actives have a fitted effect of over 35% in size
Muscarinic acetylcholine receptor M1 (Homo sapiens), sequence (P11229 whole entry, looked up): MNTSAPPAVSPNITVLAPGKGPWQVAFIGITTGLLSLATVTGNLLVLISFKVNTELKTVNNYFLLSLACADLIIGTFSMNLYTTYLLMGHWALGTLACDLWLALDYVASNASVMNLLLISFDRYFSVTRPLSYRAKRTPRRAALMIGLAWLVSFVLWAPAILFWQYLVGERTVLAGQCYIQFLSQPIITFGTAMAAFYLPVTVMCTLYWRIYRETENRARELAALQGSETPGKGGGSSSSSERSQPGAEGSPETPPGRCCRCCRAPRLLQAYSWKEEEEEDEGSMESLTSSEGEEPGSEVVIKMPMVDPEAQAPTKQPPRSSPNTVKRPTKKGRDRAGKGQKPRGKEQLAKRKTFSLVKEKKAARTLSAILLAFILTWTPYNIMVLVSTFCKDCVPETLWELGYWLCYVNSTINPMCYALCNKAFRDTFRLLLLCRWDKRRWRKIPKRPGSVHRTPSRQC
Summary of the method: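 Cells were plated and incubated 18 h at 37 C/5% CO2, loaded with calcium dye for 1 h at 37 C, then treated with compounds in DMSO. Fluorescence was recorded kinetically at 1 sec intervals.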

[13] = cAMP Responsive Elements (CRE) small molecule agonists, cell-based qHTS assay (AID 1963590)
Summary of the method: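 Cells carrying a CRE-driven beta-lactamase reporter (HEK 293T) are seeded, incubated overnight (18 h), and treated with test compounds for 3 h at 37 C; reporter activity is then detected with a FRET substrate after 2 h at room temperature.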

[14] = cAMP Responsive Elements (CRE) small molecule antagonists, cell-based qHTS assay (AID 1963591; active = well fitted inhibition curve with a large enough effect in the signal ratio in the repeat runs, not every such curve was filed as active; the % refers to the signal ratio)
Summary of the method: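 Cells (CRE-bla HEK 293T, DMEM with 10% dialyzed FBS and 25 mM HEPES) are seeded and incubated 18 h. Compounds are added with NKH477 agonist at 0.25 uM final for 3 h, then FRET substrate for 2 h.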

[15] = biological target: Beta-2 adrenergic receptor (Homo sapiens) (UniProt P07550); assay: Adrenergic beta2 receptor (ADRB2) small molecule antagonists, cell-based qHTS assay (AID 1963592); also: series mostly up to about 92 µM; nearly all actives have a fitted effect of over 50% in size
Beta-2 adrenergic receptor (Homo sapiens), sequence (P07550 whole entry, looked up): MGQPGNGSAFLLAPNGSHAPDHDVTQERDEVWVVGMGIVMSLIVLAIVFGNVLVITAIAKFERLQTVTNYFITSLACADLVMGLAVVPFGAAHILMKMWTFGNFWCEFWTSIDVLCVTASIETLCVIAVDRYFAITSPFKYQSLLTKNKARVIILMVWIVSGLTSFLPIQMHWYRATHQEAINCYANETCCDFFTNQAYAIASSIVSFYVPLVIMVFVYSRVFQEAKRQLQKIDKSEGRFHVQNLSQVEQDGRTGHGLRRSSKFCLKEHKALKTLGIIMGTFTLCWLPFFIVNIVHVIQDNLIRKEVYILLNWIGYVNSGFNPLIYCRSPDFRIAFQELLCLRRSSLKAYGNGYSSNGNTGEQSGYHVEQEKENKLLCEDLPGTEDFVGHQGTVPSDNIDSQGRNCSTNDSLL
Summary of the method: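 Assay format: CHO-ADRB2 cells, 18-20hr seeding at 37C/5% CO2, then compound plus 1nM isoproterenol agonist mix for 0.5hr RT. Homogeneous time-resolved fluorescence cAMP detection after 1hr, expressed as 665/615 nm ratio.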

[16] = biological target: Beta-2 adrenergic receptor (Homo sapiens) (UniProt P07550); assay: Adrenergic beta2 receptor (ADRB2) small molecule agonists, cell-based qHTS assay (AID 1963593);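 also: CHO cells stably overexpressing human ADRB2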
Summary of the method: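 CHO cells stably over-expressing ADRB2 were plated overnight at 37C, then dosed with compounds plus a stimulation mix containing 100uM IBMX and 25uM Ro-20-1724 for 0.5hr at room temperature. cAMP was measured by HTRF competition, 1hr.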

[17] = biological target: D(2) dopamine receptor (Homo sapiens) (UniProt P14416); assay: Dopamine D2 receptor (DRD2) small molecule agonists, cell-based qHTS assay (AID 1963594); also: nearly all actives have a fitted effect of over 35% in size
D(2) dopamine receptor (Homo sapiens), sequence (P14416 whole entry, looked up): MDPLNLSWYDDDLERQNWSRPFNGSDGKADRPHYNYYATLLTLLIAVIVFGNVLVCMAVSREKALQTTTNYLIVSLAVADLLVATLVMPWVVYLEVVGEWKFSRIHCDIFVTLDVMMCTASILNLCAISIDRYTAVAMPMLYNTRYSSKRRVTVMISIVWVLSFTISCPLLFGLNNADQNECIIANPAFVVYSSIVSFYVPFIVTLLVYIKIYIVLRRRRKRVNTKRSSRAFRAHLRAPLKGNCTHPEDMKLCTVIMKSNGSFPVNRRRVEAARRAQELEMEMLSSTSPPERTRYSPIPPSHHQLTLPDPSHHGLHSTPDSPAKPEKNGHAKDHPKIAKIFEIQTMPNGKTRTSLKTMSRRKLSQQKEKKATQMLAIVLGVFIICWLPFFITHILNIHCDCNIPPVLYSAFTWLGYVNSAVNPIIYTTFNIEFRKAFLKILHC
Summary of the method: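 HEK293 cells stably expressing DRD2 were cultured 24 h at 37 C, then given Ro20-1724 (0.1 mM final) and compounds for 10 min at room temperature. NKH477 (200nM) was then added for 30 min. cAMP was read by HTRF.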

[18] = biological target: D(2) dopamine receptor (Homo sapiens) (UniProt P14416); assay: Dopamine D2 receptor (DRD2) small molecule antagonists, cell-based qHTS assay (AID 1963595; active = well fitted inhibition curve with a large enough effect in the signal ratio in the repeat runs, with a control signal flat; the % refers to the signal ratio)
Summary of the method: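 Antagonist mode in DRD2-HEK293 cells: after compound addition with 0.1 mM Ro20-1724, cells received quinpirole (12 nM) and NKH477 (200 nM) for 30 min at room temperature; HTRF cAMP read after 1 h detection.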

[19] = biological target: Muscarinic acetylcholine receptor M1 (Homo sapiens) (UniProt P11229); assay: Cholinergic receptor muscarinic 1 (CHRM1) small molecule antagonists, cell-based qHTS assay (AID 1963588); also: nearly all actives have a fitted effect of over 40% in size
Summary of the method: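 Compounds were tested at 15 concentrations in three independent runs. Dye-loaded CHRM1-CHO cells were exposed 5 min at room temperature before stimulation by acetylcholine added at 50nM. Intracellular calcium was read kinetically on FDSS for 3 min.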

| Structure (SMILES) | Potency [1] | Potency [2] | Potency [3] | Potency [4] | Potency [5] | Potency [6] | Potency [7] | Potency [8] | Potency [9] | Potency [10] | Potency [11] | Potency [12] | Potency [13] | Potency [14] | Potency [15] | Potency [16] | Potency [17] | Potency [18] | Potency [19] |
| --- | --- | --- | --- | --- | --- | --- | --- | --- | --- | --- | --- | --- | --- | --- | --- | --- | --- | --- | --- |
| CC(=O)OCCc1ccccc1 | inactive | inactive | inactive | inactive | inactive | inactive | inactive | inactive | inactive | inactive | inactive | inactive | inactive | inactive | inactive | inactive | inactive | inactive | – |
| Oc1ccc(/C=C/c2cc(O)cc(O)c2)cc1 | inactive | 4.9 µM (active) and 7.7 µM (active) and 11.9 µM (active) | inactive | inactive | inactive | inactive | – | inactive | inactive | – | – | – | – | inactive | inactive | inactive | inactive | – | – |
| COC(=O)CCCCC(=O)O | inactive | inactive | inactive | inactive | inactive | inactive | – | inactive | inactive | inactive | inactive | inactive | inactive | inactive | inactive | inactive | inactive | inactive | inactive |
| CC(=O)O[C@@H]1CC2C3CCc4cc(OC(=O)c5ccccc5)ccc4C3CCC2(C)[C@H]1OC(C)=O (stereo partly specified) | inactive | inactive | inactive | inactive | inactive | inactive | inactive | inactive | – | inactive | inactive | inactive | inactive | inactive | inactive | inactive | inactive | inactive | inactive |
